# Test results: ChEMBL document CHEMBL3988442, “University of Dundee, Small-Polar-MMV Screening Library” (2021)
# The whole screen tested about 48,000 compounds, of which about 13,000 (27%) showed an effect of 50% or more. Some of the results follow.
# Tested on: Wolbachia pipientis
# Experiment: Anti-Wolbachia Cell-Based Screen
# Assay type: functional
# Set-up: scale not given: in the data most compounds retested in dose-response had high values
# Conditions: 5 µM
row,Compound,Percent Effect [%]
1,O=C(c1ccccn1)N1CCc2nc(-c3cnccn3)nc(O)c2C1,-8.53
2,CC(C)c1noc(C(C)N2CCN(Cc3cccc(C#N)c3)CC2)n1 (stereo not drawn),10.45
3,Cc1cc(C(=O)N2CCC(c3nccn3Cc3ccccn3)CC2)no1,-9.373
4,CC(=O)Nc1ccc(CNC2COc3c2ccc(C)c3C)cc1 (stereo not drawn),-7.711
5,Cc1ccccc1C(C(=O)NCc1nc(-c2ncccn2)no1)N(C)C (stereo not drawn),-2.983
6,CN(C)C(=O)N1CCC2(CC1)CNc1ccc(F)cc12.Cl,-3.877
7,CNc1cccc(C2CCCN(C(=O)c3cnccn3)C2)n1 (stereo not drawn),101.6
8,Cc1nc2c(c(NC3CC3)n1)CCN(C(=O)CCO)CC2.O=C(O)C(F)(F)F,-1.283
9,Cc1noc(C)c1CN1CCCC1c1nnc2ccccn12 (stereo not drawn),107.8
10,Cc1nc(CN(C)C2CCN(CC3CCCC3)C2)no1 (stereo not drawn),93.14
11,Cn1cc(CN2CCC(CCC(=O)NCc3ccc(F)cc3)CC2)cn1,-6.777
12,CC(Cn1cccn1)NC(=O)NCCCN1CCc2ccccc21 (stereo not drawn),-6.742
13,O=S(=O)(c1ccccc1Cl)N1CCCC(c2ncc[nH]2)C1 (stereo not drawn),-0.103
14,Cc1cc(C)n(C2CCCN(C(=O)c3c[nH]c(=O)c(Cl)c3)C2)n1 (stereo not drawn),-7.23
15,O=C(C1CCCOC1)N1CCN(CC(F)(F)F)c2ccccc21 (stereo not drawn),120.4
16,COc1c(C2CCCN2C(=O)c2cscn2)c(C)nn1C (stereo not drawn),88.43
17,CCN(c1ccc(C(=O)N2CCCCC2)cc1)S(=O)(=O)CC,114.5
18,Cc1nn(C)c(Cl)c1C1CCCN1Cc1nc(-c2ccco2)no1 (stereo not drawn),77.16
19,COCCCNC(=O)N1CCC(CNC(=O)c2cnn(C)c2)CC1,114
20,Cc1cc(Cc2ccccc2)cc(C2CCCNC2)n1 (stereo not drawn),107.8
21,CN1CCc2[nH]nc(C(=O)N3CCCC4(CN(C)C(=O)O4)C3)c2C1 (stereo not drawn),0.3528
22,CS(=O)(=O)N1CCc2nc(NC(=O)Nc3c(F)cccc3F)sc2C1,-13.59
23,CO[C@@H]1CC[C@H]2[C@H]1OCCN2C(=O)COc1ccc(C)cc1,102.2
24,Cc1ccc(N2CCN(C(=O)COc3ccccc3)CC2)nn1,-10.88
25,Cn1nc(C(=O)NC2CC2)cc1NC(=O)C1CC1,-11.77
26,CCCC1(CO)CCCN(c2ncccc2F)C1 (stereo not drawn),-3.484
27,Cc1noc(C)c1CCC(=O)NC(C)c1nnc2n1CCCCC2 (stereo not drawn),-4.207

row,Compound,Percent Effect [%]
1,Cl.O=C(c1cccc(F)c1)N1CCCC1c1ncc2c(n1)CCNC2 (stereo not drawn),105.4
2,Cc1ccc(CNCC2Cn3nnc(-c4cccc(F)c4)c3CO2)o1.O=C(O)C(F)(F)F (stereo not drawn),-4.594
3,CCS(=O)(=O)NCC1Cn2nnc(-c3cccc(C)c3)c2CO1 (stereo not drawn),-10.41
4,CC(NC(=O)NCC1(c2ccc(F)cc2)CC1)c1nncn1C (stereo not drawn),98.23
5,CN1[C@H](CN2CCCC2)C[C@@H]2CN(Cc3ccoc3)CC[C@@H]21.O=C(O)C(F)(F)F.O=C(O)C(F)(F)F.O=C(O)C(F)(F)F,3.946
6,Cc1ccccc1Oc1ncccc1CNC(=O)Cn1cccnc1=O,-3.943
7,CN(C)C(=O)CN1CCOCC2(C1)CN(c1ncc(F)cn1)CCO2.O=C(O)C(F)(F)F (stereo not drawn),98.39
8,Cc1noc(C)c1CN1CCN(Cc2nccn2C)CC1,-9.314
9,c1cnn(C2CN(c3nc(-c4ccncc4)nc4c3CCC4)C2)c1,-0.2642
10,CC(=O)N[C@@H](CC(C)C)C(=O)N1CCC(n2cc(CC(C)C)nn2)CC1,-6.729
11,CCC(=O)c1ccc(OCC(=O)NCC2CCCO2)cc1 (stereo not drawn),8.672
12,CC(C)(C)c1ccc(=O)n(CN2CCCC(C(F)(F)F)C2)n1 (stereo not drawn),-4.138
13,Cc1cc(CN(C2CC2)C(C)C(C)C)no1 (stereo not drawn),5.492
14,Cc1ccc(CNC(=O)c2nc3c(n2C)CCN(c2ncccn2)C3)o1,77.66
15,Cc1ccc(CNC(C)c2ccc(N3CCN(C)CC3)c(F)c2)o1.Cl (stereo not drawn),-9.969
16,N#Cc1ccccc1CN1C[C@H]2CC[C@@H]1CN(C(=O)c1cccnc1)C2,-5.944
17,F[C@@H]1CN(Cc2cccnc2)C[C@@H]1OCc1nc2ccccc2[nH]1,10.94
18,CN(Cc1ccccc1)c1ncccc1CNC1CCC1,-23.22
19,COCCCN1CCCN(C(C)C(=O)Nc2ccnn2C(C)C)CC1 (stereo not drawn),-2.846
20,O=C(Cn1ccc2ncccc2c1=O)N1CCSCC1,-22.33
21,CC(C)c1ncc2c(n1)CN(CC1CCCCO1)CC2 (stereo not drawn),-13.54
22,CN(C)C(=O)[C@H]1C[C@@H]2CN(C(=O)NCC3CCCCC3)C[C@H]1O2,-9.234
23,Cc1cc(N2CCCC2Cn2nc(C)cc2C)n2ncnc2n1 (stereo not drawn),10.49
24,CC(C)n1cnc(-c2nc(C(=O)N3CCCC3)c3ccccn23)c1,-0.8191
25,O=C(CSc1ccc2c(c1)OCCO2)NS(=O)(=O)c1ccccc1Br,-0.599
26,O=C(NCC1CCOC1)N1CCN(Cc2ccc3c(c2)CCO3)CC1 (stereo not drawn),-2.282
